Rows were chosen to be rich in hits. Some 11% of all compounds tested hit in one or more screens of this group.
HEK293 tox = Cytotoxic Profiling in HEK 293 Cell Line of Diverse Libraries Using Quantitative High-Throughput Screening | HEK 293 viability, ATP luminescence (CellTiter-Glo), 48-72 h | Potency, µM (doses to about 115 µM), without a hit: at the top dose activity change, negative = cytotoxicity, hits mostly inhibitors | hit rate 6.6% among 94,000 | AID 1345083, 2018; also: nearly all actives have a fitted effect of over 60% in size
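qHTS cytotoxicity; HEK 293, 250 cells/well; compound pinned; 48 or 72 hr, 37 degree Celsius, 5% CO2, 95% humidity; CellTiter-Glo, 10 min RT; luminescence (ATP).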
hNpr1 antagonist = Natriuretic polypeptide receptor (hNpr1) antagonism - Primary qHTS. HEK293 hNpr1 GloSensor cGMP, ANP-stimulated luminescence. Potency, µM (titrated, usually from 46.3 µM), inactives show top-dose activity change, negative = inhibition, most hits filed as inhibitors. hit rate 1.6% among 76,000. AID 1347048, 2019; calls by dose curve; also: nearly all actives have a fitted effect of over 60% in size
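HEK293 cells stably expressing human Npr1 and cGMP GloSensor pGS-40F, loaded 2 h with 2% GloSensor reagent, given compound 30 min at room temperature. Luminescence read before and 20 min after 0.1 nM hNppA.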
3T3 cytotox = Cytotoxic Profiling in NIH 3T3 Cell Line of Diverse Libraries Using Quantitative High-Throughput Screening; NIH 3T3 viability, CellTiter-Glo ATP luminescence, 48-72 h; hit rate 4.3% among 94,000; Potency, µM (titrated, usually from 96.7 µM), inactives show at the top dose activity change, negative = cytotoxicity, most hits filed as inhibitors; also: nearly all actives have a fitted effect of over 55% in size
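Viability of NIH 3T3 cells after 48 or 72 hr compound treatment at 37 °C was assessed by CellTiter-Glo, with luminescence imaged following a 10 min room-temperature step.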
Luciferase inh = Firefly luciferase inhibition profiling of diverse chemical library using quantitative high-throughput screening; Luciferin 4-monooxygenase (Photinus pyralis), P08659; purified P. pyralis luciferase, luminescence, biochemical; Potency, µM (series often up to 115 µM), hits mostly inhibitors; hit rate 2.5% among 76,000; also: nearly all actives have a fitted effect of over 65% in size
Target sequence (P08659 whole entry, looked up): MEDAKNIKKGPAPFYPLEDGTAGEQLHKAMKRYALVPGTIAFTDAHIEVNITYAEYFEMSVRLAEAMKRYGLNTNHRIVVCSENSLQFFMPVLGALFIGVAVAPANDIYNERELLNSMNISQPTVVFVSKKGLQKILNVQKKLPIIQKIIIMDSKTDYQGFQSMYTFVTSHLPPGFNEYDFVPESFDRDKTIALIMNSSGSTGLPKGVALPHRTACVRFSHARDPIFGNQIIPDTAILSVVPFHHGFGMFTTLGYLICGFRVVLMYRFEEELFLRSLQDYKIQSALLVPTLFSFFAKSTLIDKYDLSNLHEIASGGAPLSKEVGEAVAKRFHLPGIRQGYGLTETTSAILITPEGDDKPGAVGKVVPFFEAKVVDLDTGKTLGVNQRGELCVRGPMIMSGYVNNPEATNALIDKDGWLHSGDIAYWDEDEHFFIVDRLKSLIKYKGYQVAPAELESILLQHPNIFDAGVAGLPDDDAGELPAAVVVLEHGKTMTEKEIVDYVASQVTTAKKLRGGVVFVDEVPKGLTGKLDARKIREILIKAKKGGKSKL
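FLuc 10nM, D-luciferin 10uM, ATP 10uM, Mg acetate 10mM, Tris acetate pH 7.5, Tween/BSA; cpd qHTS; enzyme added last; CCD luminescence.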
The depositor's hits bear a star; i = inactive; u = inconclusive; x = no result shown; ! = not active in a repeat; [ ] = dose if it differs, or a comment. Unless noted, calls follow the shape of the dose curve; as a rule, active = well fitted curve in the direction sought with a large enough effect; inconclusive = small, poorly fitted or top-dose-only effect, or another doubt; inactive = no such curve, though single readings can be large; an effect the other way counts as inactive or inconclusive. % is scaled to controls: 0 for no effect and ±100 for the full control effect; potency is read from the fitted curve at half-maximal effect.

SMILES	HEK293 tox	hNpr1 antagonist	3T3 cytotox	Luciferase inh
Cn1c(C(=O)N2CCN(c3ccccc3)CC2)cc2c1CCN(Cc1cccc(F)c1)C2	u	-5%	u	i
O=C(Cc1c[nH]c2ncc(-c3ccccc3)cc12)Nc1ccc(N2CCOCC2)cc1	63µM*	-23%[70.6 µM]	25µM*	i
COc1ccc(CC(=O)Nc2ccc3c(c2)CN(CCOc2ccccc2)C(=O)C(C)O3)cc1 (centres undefined)	45µM*	-17%	u	i
O=C(Nc1cc(-c2ccccn2)nn1-c1ccccc1)c1ccccc1F	u	x	-26%	x
CN1C(=O)[C@@H]2C[C@@H](CN2Cc2ccc3ccccc3n2)Oc2ccccc21	u	-13%[70.6 µM]	79µM*	i
O=C(COc1ccccc1)NC[C@H]1Cn2c(-c3ccc(Cl)cc3)cnc2CO1	100µM*	-13%[70.6 µM]	u	i
CCc1nc(-c2ccc(OC3CCN(C(=O)c4sc(C)nc4C)C3)cc2)no1 (centres undefined)	45µM*	-20%	u	i
O=c1n(-c2ccc([N+](=O)[O-])cc2)nc2n1CCN(Cc1ccccc1)C2	28µM*	-22%	u	i
c1ccc(-c2cn3c(n2)CO[C@@H](CNCC2CCCCC2)C3)cc1	100µM*	-2%[70.6 µM]	100µM*	i
c1ccc(CN2CCNc3cnc(Nc4ccncn4)cc3C2)cc1	u	-2%[70.6 µM]	u	i
COc1ccc(-c2cc3c(=O)n(CCNC(=O)Cc4ccc(C)cc4)ccn3n2)cc1	u	u	-27%	u
Cn1cccc1C(=O)N1CCC(c2noc(COc3ccc(F)cc3)n2)CC1	u	u	u	i
COc1ccccc1Nc1ccnc(N2CCN(C(=O)c3ccccc3C)CC2)n1	45µM*	x	u	x
CN(C)C[C@@H]1CN(C)C[C@H]1NS(=O)(=O)c1cc(F)cc(F)c1	-17%	-4%	-10%	i
O=C(Cc1ccccc1Cl)N1CCC(Cc2nc(-c3ccccc3)no2)CC1	u	u	u	i
O=c1c2nc(-c3cccc(O)c3)ccc2ncn1C1CC1	-28%[230 µM]	1%[70.6 µM]	63µM*	u
O=C(Cc1ccsc1)N1CC(Oc2ccccc2-c2nc(-c3ccccc3)no2)C1	u	-1%	35µM*	u
COC(=O)c1ccc2nc(C[C@@H]3C[C@@H](C(C)C)[C@H](CNCc4ccccc4O)C=C3C)[nH]c2c1	22µM*	u	20µM*	i
COc1cccc(-c2cc(C3CCN(C(=O)Nc4ccccc4OC)CC3)[nH]n2)c1	32µM*	-15%	u	i
CN(C)c1ccc(C(=O)N2CCN(C(=O)c3ccc(N(C)C)cc3)[C@H](C(=O)N[C@H](Cc3c[nH]c4ccccc34)C(N)=O)C2)cc1	-10%	0%	-22%	i
Cn1ncc2c(C(=O)NCc3cccc(C(F)(F)F)c3)cc(-c3ccc(Cl)cc3Cl)nc21	-3%	x	u	x
O=C(NCC(F)(F)F)c1ccc2oc(-c3ccncc3Cl)nc2c1	u	x	-28%	x
COc1ccccc1-c1ccc(CN2CCCCC2C(=O)NC2CCCCC2)cc1 (centres undefined)	22µM*!	x	45µM*!	x
O=C(NCc1ccco1)C1CCCCC(=O)N1Cc1ccccc1 (centres undefined)	1%	x	-10%	x
CC(C)(C)C(=O)N1CCCC(C(=O)N2CCCC2c2nc3ccncc3[nH]2)C1 (centres undefined)	-12%	x	-24%	x
CCN1c2cc(C(=O)Nc3ccc4c(c3)CCC4)ccc2C(=O)N2CCCCC21 (centres undefined)	22µM*	1%	13µM*	u
Cc1ccc(CC(=O)N2CCC3(C2)C(=O)N(C)c2ccccc23)cc1 (centres undefined)	-12%	-2%	u	i
CN1CCC(C(=O)N2Cc3ccccc3CC3(CCN(Cc4ccccn4)CC3)C2)CC1	-12%	x	-14%	x
